From PubChem BioAssay
Calls of active or inactive are those of the source. No rule for the calls is given here.

Target: Pantothenate synthetase (Mycobacterium tuberculosis (strain ATCC 25618 / H37Rv)) (UniProt P9WIL5)
Assay: Recombinant Mtb pantothenate synthetase (PanC) inhibitors, coupled enzyme, confirmatory (AID 375);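 also: 0% = full reaction with vehicle and 100% = no enzyme background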
Settings: coupled enzyme assay; at 10 µM, active compounds read high

Chain of Pantothenate synthetase (Mycobacterium tuberculosis (strain ATCC 25618 / H37Rv)) (P9WIL5 whole entry, looked up): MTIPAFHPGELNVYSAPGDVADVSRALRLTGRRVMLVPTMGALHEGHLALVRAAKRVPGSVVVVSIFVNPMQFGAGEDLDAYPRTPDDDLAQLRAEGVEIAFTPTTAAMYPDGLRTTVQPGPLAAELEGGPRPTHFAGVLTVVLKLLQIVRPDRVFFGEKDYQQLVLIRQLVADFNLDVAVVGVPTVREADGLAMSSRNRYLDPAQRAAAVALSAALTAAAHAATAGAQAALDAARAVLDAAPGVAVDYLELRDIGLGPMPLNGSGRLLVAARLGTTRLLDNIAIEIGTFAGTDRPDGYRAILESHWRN

SMILES | inhibition
CCn1c(=O)cc(SCC(=O)N2CCN(C3CCCCC3)CC2)c2ccccc21 | 2% (inactive)
Cc1csc(NC(=O)c2cc3c(s2)-c2ccccc2OC3)n1 | 0% (inactive)
CN(C)CCCN1C(=O)c2oc3ccccc3c(=O)c2C1c1cccs1 (stereo unspecified) | 0% (inactive)
CCOC(=O)C1CCCn2c1nc1sc3c(c1c2=O)CCCC3 (stereo unspecified) | 0% (inactive)
CN1C(=O)CSc2ccc(NC(=O)N3CCN(c4ccccn4)CC3)cc21 | 8% (inactive)
CCOC(=O)N1CCN(C(c2ccc(Cl)cc2)c2sc3nc(C)nn3c2O)CC1 (stereo unspecified) | 0% (inactive)
CCOC(=O)Cc1csc(NC(=O)CN(C)S(=O)(=O)c2ccc3c(c2)CCC(=O)N3)n1 | 0% (inactive)
Cc1c(C(=O)NCCC2=CCCCC2)oc2ccc(S(=O)(=O)N3CCC4(CC3)OCCO4)cc12 | 0% (inactive)
CSCCC(NS(=O)(=O)c1ccc2c(c1)oc(=O)n2C)C(=O)NC1CCCCC1 (stereo unspecified) | 0% (inactive)
C=CCN1C(=O)CS/C1=N/c1nccs1 | 0% (inactive)
O=C1CCc2nc3sc4c(c3c(=O)n2N1)CCCC4 | 0% (inactive)
COC(=O)CCC(=O)Nc1ccc(S(=O)(=O)N2CCCCCC2)cc1 | 0% (inactive)
O=C(CN1C(=O)c2ccccc2C1=O)Nc1ccccc1C(=O)N1CCCC1 | 1% (inactive)
COc1ccc(CN(CCN(C)C)c2ccccn2)cc1 | 4% (inactive)
O=C(CSc1nnc(Cc2ccccc2)n1-c1cccc(Cl)c1)N1CCOCC1 | 0% (inactive)
Cn1c(=O)[nH]c(=O)c2c1nc(N1CCOCC1)n2CC(O)COc1ccc2ccccc2c1 (stereo unspecified) | 0% (inactive)
